Assay outcomes as filed in PubChem BioAssay.
Artemis inh = Artemis endonuclease inhibitors, primary screen, biochemical, fluorescence intensity, FAM/BHQ-1 hairpin substrate. Protein artemis (Homo sapiens), Q96SD1. recombinant Artemis, quenched FAM hairpin cleavage fluorescence. inhibition, % at 10 µM. 30,000 tested, 0.78% active;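 active = at 10 µM dose, at least 30% inhibition, measured as corrected fluorescence normalized to stimulator and neutral control wells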
Target sequence (Q96SD1 whole entry, looked up): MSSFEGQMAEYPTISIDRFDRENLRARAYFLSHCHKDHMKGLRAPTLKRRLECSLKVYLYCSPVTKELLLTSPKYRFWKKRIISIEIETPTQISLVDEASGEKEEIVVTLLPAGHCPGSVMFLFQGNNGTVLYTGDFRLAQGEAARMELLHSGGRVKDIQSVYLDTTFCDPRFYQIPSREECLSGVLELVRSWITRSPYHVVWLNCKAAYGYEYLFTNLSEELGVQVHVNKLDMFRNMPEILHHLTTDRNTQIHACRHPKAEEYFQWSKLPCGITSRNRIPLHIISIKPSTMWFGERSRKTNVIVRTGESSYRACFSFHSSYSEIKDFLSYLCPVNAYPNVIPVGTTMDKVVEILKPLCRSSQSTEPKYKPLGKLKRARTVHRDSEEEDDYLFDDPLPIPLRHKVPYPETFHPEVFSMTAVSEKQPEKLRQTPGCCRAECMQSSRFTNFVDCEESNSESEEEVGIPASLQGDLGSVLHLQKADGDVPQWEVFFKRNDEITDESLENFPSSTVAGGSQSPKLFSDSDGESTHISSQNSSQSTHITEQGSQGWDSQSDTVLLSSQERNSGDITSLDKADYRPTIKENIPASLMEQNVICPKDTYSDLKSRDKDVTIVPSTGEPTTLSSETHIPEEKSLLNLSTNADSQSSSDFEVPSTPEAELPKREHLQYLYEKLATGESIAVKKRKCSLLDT
* marks the source's active call; other numbers are inactive results. Shown is part of a subset that was picked to be rich in hits.

SMILES	Artemis inh
CC1=NOC(=O)/C1=C\c1ccc(-c2cccc(Cl)c2)o1	27.8
Cc1[nH]n(-c2ccccc2)c(=O)c1C(C[N+](=O)[O-])c1ccc(Br)cc1 (stereo not drawn)	34.4*
O=[N+]([O-])CC(=Nc1ccc(Cl)cc1)N/N=C\c1oc(O)c2ccccc12	34.8*
COC(=O)[C@H](CCSC)NC(=O)Nc1cc(C)ccc1C	-6.9
O=C(CSc1ncn[nH]1)NC1CC2CCC1C2 (stereo not drawn)	-1.1
N=c1c2c(-c3ccccc3)c(-c3ccccc3)n(Cc3ccco3)c2ncn1Cc1ccccc1	8.8
CC(=O)c1cccc(NS(=O)(=O)c2c(C)noc2C)c1	0.4
O=C(CSCc1ccco1)c1cccs1	10.8
CCCc1cc2c(cc1NC(=O)c1ccc(Br)cc1)OCO2	4.3
COc1ccc(N/C(N)=N/c2nc(CSc3ccc(C)cc3)cc(=O)[nH]2)cc1	14.2
CCOc1ccc(/C(O)=C2/C(=O)C(=O)N(c3nc(C)c(C)s3)C2c2ccco2)cc1 (stereo not drawn)	42.8*
CCCn1c(=O)c2c(c3ccccc31)OC(C)C(=O)N2 (stereo not drawn)	-8.0
CC(C)C(c1nnnn1CC1CCCO1)N1CCN(C2CCCC2)CC1 (stereo not drawn)	-8.1
O=C(OCC1OC(n2ccc(=O)[nH]c2=O)C(O)C1OC(=O)c1ccccc1)c1ccccc1 (stereo not drawn)	-1.9
CCOc1ccc(Br)cc1S(=O)(=O)Nc1nc(CN2CCOCC2)nc2sc(C)c(C)c12	6.1
Cc1ccccc1NC(=O)CN1C(=O)S/C(=C\c2cccn2-c2cccc(C(=O)O)c2)C1=O	22.4
CCCOC(=O)/C(=C\c1ccc([N+](=O)[O-])o1)NC(=O)c1ccccc1	4.7
COc1ccc2nc(NC(=O)C3CCCN(S(=O)(=O)c4cccs4)C3)sc2c1 (stereo not drawn)	39.5*
CC1CC(C)CN(Cc2nc(N)nc(Nc3ccccc3)n2)C1 (stereo not drawn)	-2.7
O=c1c2ccccc2n(Cc2cccc(F)c2)c(=O)n1C1CCCC1	3.0
CNC(=O)c1ccccc1F	0.1
Cc1oc2c(c1C(=O)c1ccccc1)C(=O)C(=O)c1ccccc1-2	59.3*
Cc1cccc(NC(=O)c2ccc3ccccc3n2)c1C	-2.4
O=C(Cc1cn2ccsc2n1)Nc1nc2c(s1)CN(Cc1ccccc1)CC2	56.8*
CC(=O)O[C@H]1CSC[C@H]1NC(=O)c1ccccc1	-8.8
SMILES	Artemis inh
COc1ccc(C2SC[C@@H](C(=O)O)N2C(C)=O)cc1 (stereo partly drawn)	-0.8
CCn1c(SCC(=O)c2ccc(O)c(O)c2)nnc1-c1ccccc1OC	30.3*
COC(=O)c1c(NC(=O)c2ccco2)sc2c1C(C(=O)OC)CC2 (stereo not drawn)	-1.2
CC(C)Cn1c2c(c(O)c(C(=O)Nc3ncccc3O)c1=O)CCCC2	30.5*
OC1C=CSc2nc3ccccc3n21 (stereo not drawn)	-2.0
CCOc1ccc2nc(NC(=O)C3CCCN(S(=O)(=O)c4cccs4)C3)sc2c1 (stereo not drawn)	34.3*
CCOC(=O)c1[nH]c2cc3c(cc2c1NC(=O)CN1CC(C)CC(C)C1)OCO3 (stereo not drawn)	-1.3
COc1cccc(CNc2ccc(N3CCCCC3)cc2)c1OC	-0.4
Cc1c(Cl)cccc1Nc1nc(N)nc(CN2CCCCCC2)n1	3.8
COc1cc(C=O)ccc1OCCOCCOc1c(C)cc(Cl)cc1Cl	4.5
CCn1c(=O)c(C(=O)NCCCO)c(O)c2ccccc21	-6.7
COc1ccc(OC)c(NC(=O)c2ccc(CN3CCOCC3)cc2)c1	-1.6
O=C(Nc1cccc2nsnc12)c1ccc(F)cc1	12.8
O=C(N/N=C\c1ccc(COc2ccc([N+](=O)[O-])cc2)o1)c1ccc(Cl)cc1	11.5
COc1ccc(/C=C2\N=C(SC)SC2=O)cc1OC	-1.7
CN(C)c1ccc(/C=C/C=C2/SC(=S)N(c3ccccc3)C2=O)cc1	8.9
CC(C)NC(=O)/C(=C/c1ccco1)c1ccccc1	-7.5
N#Cc1ccccc1NC(=O)CC1CCCCC1	4.4
CCOc1ccc(C(C)C)cc1S(=O)(=O)Nc1ccc(Cl)cn1	-6.3
Cc1ccc(N(CC(=O)N/N=C/c2cccs2)S(C)(=O)=O)cc1Cl	-4.7
CCOC(=O)N1CCC(NS(=O)(=O)c2cc(Br)cnc2N)CC1	-1.0
CCn1c(=O)c(C(=O)NCc2ccccn2)c(O)c2ccccc21	-5.2
O=C(c1ccccc1)c1cc2ccccc2o1	-1.3
O=C(NC1CCCCCC1)C1CCCN(S(=O)(=O)c2cccs2)C1 (stereo not drawn)	4.8
Brc1ccc(-c2cnnc(N3CCCC3)n2)cc1	-12.4
SMILES	Artemis inh
Nc1ccc(-c2ccc(N)cc2C(F)(F)F)c(C(F)(F)F)c1	1.2
C=CCOC(=O)C1=C(C)NC(SC)=C(C#N)C1c1ccc(OCC)cc1 (stereo not drawn)	0.3
COc1ccc2nc(SCC(=O)Nc3c(C)cccc3C)[nH]c2c1	5.3
Cn1c(SCC(=O)N2CCOCC2)nnc1-c1cccc(NC(=O)c2ccccc2)c1	-2.8
CCOC(=O)CNC(=O)CSc1nnc(-c2cccc(C)c2)n1-c1ccc(OC)cc1	2.4
COCON1C(=O)CN(C(C)=O)C1c1ccc(Cl)cc1Cl (stereo not drawn)	6.3
O=C(Nc1nc2ccccc2s1)C1CC(=O)N(c2ccc(Cl)cc2)C1 (stereo not drawn)	5.3
Cc1cc(=O)[nH]c(/N=C(\N)Nc2cccc3ccccc23)n1	-2.5
CN1C(=O)N(CN2CCCCC2)C2C1N(C)C(=O)N2CN1CCCCC1 (stereo not drawn)	0.6
CC(C)C(c1nnnn1Cc1ccccc1)N1CCN(Cc2ccco2)CC1 (stereo not drawn)	-1.1
CSC1=N/C(=C\c2ccc(C)cc2)C(=O)S1	-1.0
COC(=O)CN(C(=O)CSc1nnc(-c2cccc(OC)c2)o1)c1ccc(OC)cc1	34.2*
O=C(O)C(=O)/C(=C\c1cccc2ccccc12)c1ccc2ccccc2n1	30.5*
CCOC(=O)N1CCN(C(=O)CSCc2ccccc2C)CC1	-5.0
O=C(Nc1nc(-c2ccco2)c(-c2ccco2)s1)C1CC(=O)N(c2ccc3c(c2)OCCO3)C1 (stereo not drawn)	32.1*
COc1ccccc1N1CCN(c2nnc(-c3ccc(F)cc3)c3ccccc23)CC1	3.4
Oc1ccccc1-c1nc(N2CCN(Cc3ccccc3)CC2)c2ccccc2n1	13.0
COc1ccc2nc(NC(=O)C3CCN(S(=O)(=O)c4cnc[nH]4)CC3)sc2c1	3.6
CCN(CC)C(=O)C(=O)N/N=C/c1cccs1	53.0*
CCOc1ccc2nc(NC(=O)C(CCSC)NS(=O)(=O)c3cccs3)sc2c1 (stereo not drawn)	-0.6
O=C(Nc1cccc2nsnc12)c1ccc(-c2cccc(Cl)c2)o1	46.1*
c1ccc(N2CCN(c3nc(-c4ccccn4)nc4ccccc34)CC2)cc1	93.1*
N#CC1=C(SCC(=O)c2cc3ccccc3oc2=O)NC(=O)C(C#N)C12CCCC2 (stereo not drawn)	13.9
CCOc1c(OC(C)=O)ccc(/C=C2\N=C(SCC)SC2=O)c1[N+](=O)[O-]	30.1*
Cc1sc(NC(=O)C2CCCCC2C(=O)O)c(C(N)=O)c1-c1ccccc1 (stereo not drawn)	2.2
SMILES	Artemis inh
CCOc1ccc(/C(O)=C2\C(=O)C(=O)N(c3cc(C)on3)C2c2ccccc2OC)cc1 (stereo not drawn)	3.3
Cc1cc(C)c2cc(CN(CCO)Cc3nnnn3Cc3ccc(F)cc3)c(=O)[nH]c2c1	1.3
CCCCNc1nc2ccccc2[nH]1	1.3
COc1ccccc1NC(=O)CN1CCN(CC(=O)Nc2ccc(OCc3ccccc3)cc2)CC1	5.0
CCN(CC)c1ccc(NC(=O)CSc2nc3ccccc3c(=O)[nH]2)cc1	8.8
CCOC(=O)C1=C(N)Oc2c(oc(CO)cc2=O)C1c1ccc(F)cc1 (stereo not drawn)	-4.2
CC1CCc2nc(NC(=O)CN3CCOCC3)sc2C1 (stereo not drawn)	7.1
